40 compounds from PubChem BioAssay (Tox21) can be followed below.

Structures are written as SMILES. Inconclusive results are not listed. Where a call stands in place of a potency, no number is given. The source made the active and inactive calls. The call rests on the fitted dose curve.

The test in a line: qHTS assay for small molecule agonists of the p53 signaling pathway - cell viability (AID 651633).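 Further: p53RE-bla HCT reporter cells with a stable beta-lactamase p53 reporter; nearly all actives have a fitted effect of over 30% in size.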 The following applies: p53RE-bla HCT-116 viability, ATP luminescence, 16 h; series mostly up to 83.3 µM. The text has this: National Center for Advancing Translational Sciences [NCATS]
NIH Chemical Genomics Center [NCGC]
U.S. Environmental Protection Agency [EPA]
National Institutes of Environmental Health Sciences [NIEHS]
National Toxicology Program [NTP]
U.S. Food and Drug Administration [FDA]
p53, a tumor suppressor protein, is activated following cellular insult, including DNA damage and other cellular stresses. The activation of p53 regulates cell fate by inducing DNA repair, cell cycle arrest, apoptosis, or cellular senescence. The activation of p53, therefore, is a good indicator of DNA damage and other cellular stresses. […] The activation of the reporter gene under culture conditions can be detected by fluorescence intensity. This cell line was used to screen the Tox21 compound library in a 1536-well plate format and to identify agonists that activate the p53 signaling pathway.
Tox21 Assay Protocol Summary:
The p53RE-bla cells were dispensed at 4,000 cells/5 ul/well in 1536-well black wall/clear bottom plates using a Multidrop dispenser. After the assay plates were incubated at a 37 C/5% CO2 incubator for 5 hours, 23 nL of compounds dissolved in DMSO, positive controls or DMSO only was transferred to the assay plate by a pin tool. The plates were incubated at 37 C for 16 hours. After 1 uL of LiveBLAzerTM B/G FRET substrate was added using a Flying Reagent Dispenser, the plates were incubated at room temperature for 2 hours, and fluorescence intensity was measured by an Envision plate reader.
For cell viability readout that measures cytotoxicity, 4 ul/well of CellTiter-Glo reagent was added into the assay plates using a Flying Reagent Dispenser. After 30 min incubation at room temperature, the luminescence intensity in the plates was measured using a ViewLux plate reader.
On the technique in general: qHTS replaces the single test concentration by a dilution series.
As to `CC[C@H]1OC(=O)[C@H](C)[C@@H](O[C@H]2C[C@@](C)(OC)[C@@H](O)[C@H](C)O2)[C@H](C)[C@@H](O[C@@H]2O[C@H](C)C[C@H](N(C)C)[C@H]2O)[C@](C)(OC)C[C@@H](C)C(=O)[C@H](C)[C@@H](O)[C@]1(C)O`, the Potency entry was “inactive”.
In the case of `COc1c(N2CCNC(C)C2)c(F)cc2c(=O)c(C(=O)O)cn(C3CC3)c12` (stereo not given) it was “inactive”; in that of `CCOC(=O)COc1cc(-n2ncc(C(F)(F)F)c(C)c2=O)c(F)cc1Cl`, “inactive”; in that of `COCCOC[C@H](CC1(C(=O)NC2CCC(C(=O)O)CC2)CCCC1)C(=O)Oc1ccc2c(c1)CCC2` (stereo not given in full), “inactive”.
In the case of `CCC(=O)OCc1ccccc1` it was “inactive”; in that of `CCCCCCCC1CCCC1=O` (stereo not given), “inactive”; in that of `CC(COc1ccccc1)NN` (stereo not given), “inactive”.
In the case of `O=S(=O)(O)c1cccc2ccccc12` it was “inactive”; in that of `CC(C)C[C@@H](N)C(=O)O`, “inactive”.
As for `CC(N)C12CC3CC(CC(C3)C1)C2` (stereo not given), the Potency result was “inactive”.
In the case of `C[C@@H]1CCC[C@H](C)N1` it was “inactive”.
Consider `COC(=O)C1=C(C)NC(C)=C(C(=O)OC(C)C)C1c1cccc2nonc12` (stereo not given), for which the Potency entry was “inactive”.
For the compound `COc1ccc2cc1Oc1cc3c(cc1OC)CC[N+](C)(C)[C@H]3Cc1ccc(cc1)Oc1c(OC)c(OC)cc3c1[C@@H](C2)[N+](C)(C)CC3`, the Potency result is “inactive”.
In the case of `CCOCC(C)O` (stereo not given) it was “inactive”.
Regarding `CC(=O)N1C[C@H](O)C[C@H]1C(=O)O`, the Potency result is “inactive”.
In the case of `NCCCC(N)(C(=O)O)C(F)F` (stereo not given) it was “inactive”; in that of `CCCCN1C=CN(C)C1`, “inactive”; in that of `CCCCCCCCCCCCSC`, “inactive”.
As to `CCOC(=O)OC(C)OC1=C(C(=O)Nc2ccccn2)N(C)S(=O)(=O)c2ccccc21` (stereo not given), the Potency result is “inactive”.
In the case of `CCCCCCCCN1CCCC1=O`, the Potency result is “inactive”.
In the case of `CC(C)[C@H]1CC[C@@H](C)CC1=O` it was “inactive”.
As for `COc1cccc(OC)c1C(=O)N[C@@H]1C(=O)N2[C@@H]1SC(C)(C)[C@@H]2C(=O)O`, the Potency result was “inactive”.
On to `CCCCN(CCC(=O)OCC)C(C)=O`, for which the Potency entry was “inactive”.
In the case of `NC(=O)N1c2ccccc2CC(=O)c2ccccc21` it was “inactive”.
Consider `CC(C)(C)C(=O)Oc1ccc(S(=O)(=O)Nc2ccccc2C(=O)NCC(=O)O)cc1`, for which the Potency result is “inactive”.
On to `CCCCS(=O)(=O)N[C@@H](Cc1ccc(OCCCCC2CCNCC2)cc1)C(=O)O`, for which the Potency entry was “inactive”.
In the case of `COc1ccccc1OCC1CNC(=O)O1` (stereo not given) it was “inactive”; in that of `CN1[C@@H]2CC[C@H]1CC(OC(=O)C(O)c1ccccc1)C2` (stereo not given in full), “inactive”.
Consider `CC(C)(C#N)Nc1nc(Cl)nc(NC2CC2)n1`, for which the Potency entry was “inactive”.
In the case of `O=C(CO)[C@@H](O)[C@H](O)[C@H](O)CO` it was “inactive”; in that of `CCOc1ccccc1OCC`, “inactive”; in that of `CC1=CCC(O)(C(C)C)CC1` (stereo not given), “inactive”.
For the compound `O=C(O)CNC(=O)c1ccc(CO)o1`, the Potency result was “inactive”.
In the case of `O=C(O)c1cc(C(=O)O)cc(C(=O)O)c1`, the Potency result is “inactive”.
In the case of `Cc1ccnc(NS(=O)(=O)c2ccc(N)cc2)n1` it was “inactive”; in that of `CN(C)CCN(C)CCN(C)C`, “inactive”.
Take `C[C@H]1C[C@H]2[C@@H]3CCC4=CC(=O)C=C[C@]4(C)[C@H]3C(=O)C[C@]2(C)[C@@]1(O)C(=O)CO`: the Potency entry was “inactive”.
In the case of `O=C1c2ccccc2C(=O)c2cc(O)ccc21` it was “inactive”; in that of `CN(C)CCCN(C)CCCN(C)C`, “inactive”.
`CCCO[Si](OCCC)(OCCC)OCCC`: the Potency result was “inactive”.
